# Screening data (PubChem BioAssay)
# Shown are actives, neighbours in structure and some others; about 10% of the full set was active somewhere.
# JMJD2A Tudor: inhibitors of human JMJD2A Tudor domain. 390,000 compounds, 4.4% hits. O75164. AlphaScreen JMJD2A-Tudor / H3K4me3 peptide binding. Potency, µM (titrated, usually from 114 µM), for inactives: top-dose activity change, negative = inhibition, usual class: inhibitors; further: potency means the concentration at half of the fitted maximal effect; on the % scale 0 is the no-effect control and ±100 the full control effect; nearly all actives have a fitted effect of over 50% in size
# G9a block: G9a (human) methyltransferase inhibition. Potency, µM (titrated, usually from 102 µM), inactives show top-dose activity, negative = inhibition, actives largely listed as inhibitors. G9a H3K9 monomethylation, AlphaScreen, 2 h. 350,000 compounds, 8.8% hits; further: potency means the concentration at half of the fitted maximal effect; on the % scale 0 is the no-effect control and ±100 the full control effect; nearly all actives have a fitted effect of over 75% in size
#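 Chemiluminescent proximity detection of H3K9 monomethylation, read after 10 min bead incubation in the dark. Reaction: 20 nM G9a, 500 nM biotin-H3K9 peptide, 20 uM SAM cofactor, 2 h, room temperature, following 15 min enzyme-compound preincubation.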
# HP1b binding inh: HP1-beta chromodomain-methylated histone interaction inhibition; AID 540317; Potency, µM (top dose mostly 114 µM), for inactives: top-dose activity change, negative = inhibition, most hits filed as inhibitors; P83916; 390,000 compounds, 0.56% hits; AlphaScreen HP1-beta / biotin-H3K9me3 peptide binding; further: potency means the concentration at half of the fitted maximal effect; nearly all actives have a fitted effect of over 70% in size
#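 AlphaScreen: HP1-beta (50 nM) preformed 30 min with biotin-H3(1-18)K9me3 peptide (50 nM) in PBS pH 7.4, 0.01% Tween-20. Compound added for 30 min at RT, then streptavidin donor/nickel chelate acceptor beads (10 ug/mL) for 30 min.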
# CtBP-E1A inh: blocks the CtBP interaction with E1A; AlphaScreen GST-E1A/His-CtBP binding, 1536-well; hits give low values; activity change, % (concentration not given with the values); 340,000 compounds, 0.49% hits; in the data active means activity change below about -65%; inconclusive means mostly about -30% to -63%; further: on the % scale 0 is the no-effect control and ±100 the full control effect
#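 In 5 uL wells, 23 nL compound meets equimolar GST-E1A and His-CtBP (5X stock 125 nM each) for 2 h, 37 °C. Beads (5X, 50 ug/mL) then 1 h, 37 °C, dark.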
# BAZ2B block: blocks human BAZ2B; AlphaScreen BAZ2B-H3K14Ac peptide displacement; Q9UIF8; 360,000 compounds, 4.4% hits; AID 504333; Potency, µM (doses to about 114 µM), for inactives: at the top dose activity change, negative = inhibition, actives largely listed as inhibitors; further: potency means the concentration at half of the fitted maximal effect; on the % scale 0 is the no-effect control and ±100 the full control effect; nearly all actives have a fitted effect of over 60% in size
# Target sequence (Q9UIF8 whole entry, looked up): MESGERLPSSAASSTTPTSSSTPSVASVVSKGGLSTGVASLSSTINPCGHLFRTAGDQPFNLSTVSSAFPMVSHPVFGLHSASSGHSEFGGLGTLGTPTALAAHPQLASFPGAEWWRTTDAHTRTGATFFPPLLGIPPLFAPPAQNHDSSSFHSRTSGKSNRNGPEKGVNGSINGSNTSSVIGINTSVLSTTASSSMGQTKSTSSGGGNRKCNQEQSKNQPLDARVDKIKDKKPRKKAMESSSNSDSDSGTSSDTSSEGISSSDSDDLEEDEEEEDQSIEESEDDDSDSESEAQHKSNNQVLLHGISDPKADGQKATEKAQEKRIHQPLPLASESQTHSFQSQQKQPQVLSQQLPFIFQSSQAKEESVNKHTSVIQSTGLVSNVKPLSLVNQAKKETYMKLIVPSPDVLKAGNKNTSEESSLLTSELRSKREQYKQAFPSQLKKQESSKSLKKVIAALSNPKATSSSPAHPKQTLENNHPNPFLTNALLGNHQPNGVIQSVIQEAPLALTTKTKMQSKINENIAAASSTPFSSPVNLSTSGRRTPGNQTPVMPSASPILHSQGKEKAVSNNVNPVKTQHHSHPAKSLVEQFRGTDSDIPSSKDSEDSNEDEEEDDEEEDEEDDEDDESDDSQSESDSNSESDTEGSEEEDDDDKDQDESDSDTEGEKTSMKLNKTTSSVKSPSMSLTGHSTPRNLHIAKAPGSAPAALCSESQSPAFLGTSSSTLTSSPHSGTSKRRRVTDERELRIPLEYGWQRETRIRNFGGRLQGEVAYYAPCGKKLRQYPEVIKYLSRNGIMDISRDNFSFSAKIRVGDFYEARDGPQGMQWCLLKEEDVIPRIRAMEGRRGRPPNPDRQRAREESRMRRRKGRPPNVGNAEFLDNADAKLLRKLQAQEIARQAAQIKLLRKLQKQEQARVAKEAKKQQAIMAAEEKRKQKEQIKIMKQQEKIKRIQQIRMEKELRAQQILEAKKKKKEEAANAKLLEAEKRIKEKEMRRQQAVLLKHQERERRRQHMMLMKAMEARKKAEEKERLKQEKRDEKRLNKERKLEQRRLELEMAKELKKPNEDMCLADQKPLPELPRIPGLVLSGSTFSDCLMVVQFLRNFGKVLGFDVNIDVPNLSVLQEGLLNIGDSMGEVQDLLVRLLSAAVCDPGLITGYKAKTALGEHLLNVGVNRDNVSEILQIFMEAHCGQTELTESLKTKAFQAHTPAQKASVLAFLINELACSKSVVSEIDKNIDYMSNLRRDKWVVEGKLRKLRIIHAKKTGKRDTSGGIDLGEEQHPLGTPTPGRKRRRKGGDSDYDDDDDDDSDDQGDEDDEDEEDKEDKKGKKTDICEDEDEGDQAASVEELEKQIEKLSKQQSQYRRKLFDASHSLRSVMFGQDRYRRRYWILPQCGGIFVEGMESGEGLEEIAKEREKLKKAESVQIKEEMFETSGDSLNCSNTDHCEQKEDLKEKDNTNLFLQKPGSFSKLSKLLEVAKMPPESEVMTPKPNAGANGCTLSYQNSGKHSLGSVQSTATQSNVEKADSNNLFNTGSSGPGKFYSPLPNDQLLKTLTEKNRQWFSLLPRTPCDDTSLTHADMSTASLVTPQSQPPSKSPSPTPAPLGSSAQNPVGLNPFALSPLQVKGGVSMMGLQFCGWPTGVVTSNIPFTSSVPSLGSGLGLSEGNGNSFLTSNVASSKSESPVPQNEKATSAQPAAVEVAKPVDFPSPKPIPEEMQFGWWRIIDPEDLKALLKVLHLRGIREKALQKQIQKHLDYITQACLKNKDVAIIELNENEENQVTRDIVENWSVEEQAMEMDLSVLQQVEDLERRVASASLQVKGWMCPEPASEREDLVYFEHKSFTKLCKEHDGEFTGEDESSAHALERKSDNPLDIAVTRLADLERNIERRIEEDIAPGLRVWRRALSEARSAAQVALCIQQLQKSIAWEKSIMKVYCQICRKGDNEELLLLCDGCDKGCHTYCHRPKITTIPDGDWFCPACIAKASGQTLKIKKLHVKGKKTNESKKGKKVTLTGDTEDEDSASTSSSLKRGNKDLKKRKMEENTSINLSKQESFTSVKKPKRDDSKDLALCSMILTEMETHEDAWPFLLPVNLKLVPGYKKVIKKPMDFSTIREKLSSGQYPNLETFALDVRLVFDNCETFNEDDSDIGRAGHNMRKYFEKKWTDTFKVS
#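 Complex of BAZ2B and biotin-H3K14Ac (50 nM apiece) forms over 30 min at RT, then faces library compounds up to 110 uM for another 30 min; AlphaScreen beads added, 20 min dark incubation, luminescence read.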
# Six1-Eya2 inh: Six1/Eya2 interaction inhibition. AlphaScreen GST-Six1/His-Eya2 binding, biochemical; hits give low values. activity change, % (concentration not given with the values). 360,000 compounds, 0.56% hits; in the data active means activity change below about -65%; inconclusive means mostly about -30% to -63%; further: on the % scale 0 is the no-effect control and ±100 the full control effect
#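 Compounds are tested against tagged Six1 and Eya2 proteins bridged by glutathione donor and nickel acceptor beads; after a one-hour incubation at 37 °C without light, AlphaScreen emission is recorded.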
# * hit, by the source's call; ? = inconclusive; . = no result given; [ ] = dose if it differs, or a comment. Unless noted, the call rests on the fitted dose curve; in most records, active means well fitted inhibition curve with a large enough effect; inconclusive means small, poorly fitted or top-dose-only effect; inactive means no such curve, though single readings can be large or run the other way.
SMILES,JMJD2A Tudor,G9a block,HP1b binding inh,CtBP-E1A inh,BAZ2B block,Six1-Eya2 inh
O=[N+]([O-])c1ccc(/C=N/Nc2nc(NCc3ccccc3)nc(N3CCOCC3)n2)cc1,-25%,30%,57%,.,-6%,1
O=C(N/N=C/C(Br)=C\c1ccccc1)c1ccc2nc[nH]c2c1,-34%,2%[59 µM],38%,-77*,-22%,-20
CNCCNS(=O)(=O)c1cccc2cnccc12,.,30µM*,.,.,.,.
Oc1ccc(C2=NNC(=NCc3ccc4c(c3)OCO4)SC2)c(O)c1,-29%,?,4%,-19,?,-13
COc1ccc(C(CC(=O)N2CCN(c3ccccc3)CC2)c2c(OC)cc(OC)c3c(-c4ccccc4)cc(=O)oc23)cc1 (stereo not given),.,?,.,.,40µM*,.
Cc1ccc(NC(=O)CNCc2ccccc2Cl)cc1S(=O)(=O)N(C)C,3.2µM*,-12%,32µM*,-1,50µM*,-3
CCOc1ccc(OCC)c(NC(=O)CN2CCN(CC)CC2)c1,0.89µM*,20µM*,?,2,?,-1
CCC(=O)Nc1ccc(NCc2ccc(-c3ccccc3)cc2)cc1,?,25µM*,4%,3,-27%,-24
N#CC1=C(N)N(c2ccc(F)cc2)C2=C(C1c1ccc(O)cc1)S(=O)(=O)CC2 (stereo not given),32µM*,4µM*,40µM*,-9,35µM*,-13
CCN(CC)C(=O)c1sc2c(c1C)c(=O)n(-c1ccc(C)c(C)c1)c(=O)n2CC(=O)Nc1ccc(OC)cc1OC,-22%,4%[59 µM],-8%,.,-8%,.
COc1ccc(-c2csc(=Nc3ccccc3)n2CCO)cc1F,40µM*,16µM*,?,.,50µM*,.
Cc1ncc(CCl)c2c1OC(C)(C)OC2,?,?,49%,7,50µM*,9
O=[N+]([O-])c1cc2c(cc1/C=N\NS(=O)(=O)c1ccccc1)OCO2,-11%,4µM*,23%,8,-5%,-2
CCN1CCc2nc3sc(C(=O)c4ccccc4)c(N)c3cc2C1,?,11µM*,0%,.,-33%[57.1 µM],.
CCOc1ccc(-n2c(-c3ccccc3)c[nH]c2=S)cc1,?,1.3µM*,25%,-2,-11%,-16
C/C(=N/NS(=O)(=O)c1ccc(C)c(C)c1)c1c[nH]c2ccccc12,-25%,19%,42%,3,-14%,-3
Cc1ccc(CNS(=O)(=O)c2ccc(C(F)(F)F)cc2)n1C,-27%,45µM*,23%,.,?,-5
N#Cc1nc(-c2ccco2)oc1N1CCN(Cc2ccccc2)CC1,?,?,-24%,-11,50µM*,-14
Cc1ccc(Nc2nc(=O)c3cc([N+](=O)[O-])ccc3s2)cc1,-1%,25%[59 µM],47%,.,1%,19
CCc1ccc(OC(=O)c2sc3ncn(Cc4cccc(F)c4)c(=O)c3c2C)cc1,12%,3%[59 µM],47%,.,7%,.
CC(C)c1ccc(NC(=O)CSc2nc(=O)n(Cc3cccnc3)c3c2CCC3)cc1,-22%,0%[59 µM],28%,.,-27%,.
CN(C)c1ccc(/C=N/OC(=O)Nc2ccccc2)cc1,-34%,-12%,-6%,-10,71µM*,-9
COc1ccc(S(=O)(=O)N/N=C(/C)c2ccc(Cl)cc2)cc1,-15%,-26%,14%,1,6%,-1
Cc1cccc(C(=O)OCC(=O)c2ccc3c(c2)NC(=O)CO3)c1,-1%,.,32%,3,.,-3
O=c1oc(-c2ccccc2)nc2sc3c(c12)CCC3,-27%,-17%,4%,.,50µM*,-4
SMILES,JMJD2A Tudor,G9a block,HP1b binding inh,CtBP-E1A inh,BAZ2B block,Six1-Eya2 inh
Cn1c2c(c(=O)n(C)c1=O)C(c1ccc(F)cc1)C(C#N)=C(N)O2 (stereo not given),-7%,45µM*,20%,-7,-15%,0
COc1ccc(NC(=O)c2c(-c3ccc(C)cc3)nnc3ccccc23)cc1OC,-11%,8%[59 µM],68%,.,-2%,.
O=C(O)c1ccc2cccnc2c1O,10µM*,.,3%,-16,25µM*,-16
COc1cccc(CN2CCNC(=O)C2CC(=O)N(C)C2CCCCC2)c1 (stereo not given),-14%,50µM*,32%,2,-20%,4
CCCCOc1cccc(NC(=O)CSc2nnc(C)s2)c1,-15%,-42%[59 µM],-23%,.,5%,.
COc1ccccc1NC(NC(=O)c1cccnc1)C(Cl)(Cl)Cl (stereo not given),-14%,?,34%,6,-24%,3
CCN1CCN(c2cc(C)c3cc(NC(=O)c4ccc(OC)c(OC)c4)ccc3n2)CC1,-33%,71µM*,11%,4,-28%,-13
Cc1cccc(OCC(=O)Nc2ccc(N3CCN(C(=O)c4ccco4)CC3)cc2)c1,-33%,79µM*,0%,-6,-38%,-9
N#Cc1c(-c2ccccc2)cc(C2CC2)nc1SCC(=O)O,-26%,11µM*,20%,6,-32%,1
COc1ccccc1CNC(=O)CCCn1c(=O)c2ccccc2n(Cc2ccc(F)cc2)c1=O,2%,-1%[59 µM],25%,.,1%,.
CCOc1ccc(N=Nc2c(C)[nH]n(-c3ccccc3)c2=O)cc1,?,1%[0.501 µM],-6%,-28,?,-8
Cn1nnc(NC(=O)c2ccccc2F)n1,-12%,-9%,13%,4,-3%,-14
Cc1cccc(-c2nc3ccccc3n2Cc2ccccc2)c1,44%,47%[59 µM],126%,.,128%,.
COC(=O)c1ccc(Cl)c(NC(=O)C2CCN(S(=O)(=O)Cc3ccccc3)CC2)c1,-4%,-8%[59 µM],27%,.,-17%,.
O=C(CCl)Nc1ccc(-c2ccccc2)cc1,-11%,0%,72%,.,3%,0
Cc1ccc(S(=O)(=O)Nc2ccc(N3CCOCC3)cc2)cc1C,?,45µM*,-11%,-23,-22%,3
Cn1c(=O)c(-c2cccc(Cl)c2)c(O)c2ccccc21,4%,.,37%,8,.,0
CC(C)(C)OC(=O)N1CCN(C(=O)c2[nH]cnc2C(=O)N[C@@H](Cc2ccccc2)C(=O)OCc2ccccc2)CC1,-19%,.,47%,-7,-2%[57.1 µM],-10
COc1ccc2nc(SCCN(C)C)[nH]c2c1,-21%,?,?,-3,50µM*,2
CCC(=O)NC(=S)NNC(=O)c1ccc(OC)cc1,22µM*,22µM*,32%,8,4%,-7
